Source: PubChem (National Center for Advancing Translational Sciences (NCATS))
Pf growth 96h – inhibits malaria parasite growth, 96 h. Potency, µM (doses to about 28.7 µM), usual class: inhibitors. P. falciparum luciferase reporter growth, 96 h. hit rate 6.9% among 320,000. AID 504834
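P. falciparum expressing integrated firefly luciferase grown in erythrocytes (2% hematocrit, 0.05% parasitemia final) with compounds for 96 hours at 37 C, 5% CO2. Growth inhibition read as loss of luminescence after adding luciferase detection reagent.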
Pf growth 48h – inhibits P. falciparum growth in the first generation, 48 h; P. falciparum luciferase growth in erythrocytes, 48 h; hit rate 5.9% among 310,000; Potency, µM (top dose mostly 28.7 µM), most hits filed as inhibitors
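Compounds are pin-transferred into medium, infected erythrocytes (2% hematocrit, 0.1% parasitemia final) are added, and plates sit one parasite generation at 37 C in 5% CO2. Detection reagent is then added and luminescence measured.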
HCMV inh – human cytomegalovirus inhibition. hit rate 4.5% among 410,000. AID 1259415. activity change, negative = inhibition, % at 57.5 µM. HFF cells, HCMV-luciferase reporter, 72 h; active compounds read low; in the data active = activity change below about -60%; inconclusive = no clear call, values can overlap the other calls; inactive = above about -39%
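Compounds were evaluated in HFFs infected with an HCMV luciferase reporter virus (MOI 1 PFU/cell). Luciferase in lysates collected 72 h post infection served as the replication measure.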
Shiga inhibitor – Shiga toxin inhibition | Vero cells, Shiga toxin protein synthesis inhibition reporter | inhibition, % at 38.7 µM | hit rate 9.2% among 290,000 | AID 2315; in the data active = inhibition mostly above about 28%, no sharp cut-off; inactive = mostly below about 43%
Cycloheximide cs – counter-screen hit for Shiga toxin inhibitors, cycloheximide. cell reporter, cycloheximide protein synthesis inhibition counterscreen. max response, %. hit rate 12% among 300,000. AID 2314; in the data active = max response mostly above about 13%, no sharp cut-off; inactive = mostly below about 14%; note: read at 38.3 µM for the half of the compounds with a filed dose
HCV inhibitor – inhibitors of hepatitis C virus infection | hit rate 3.4% among 340,000 | AID 651820 | Huh7.5.1 HCVcc-Cre infection, luciferase reporter, 44 h | Potency, µM (series often up to 41.8 µM), most hits filed as inhibitors
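After 44 h co-culture of compound, cells and HCVcc-Cre (~0.5 moi), substrate is added for 15 min at room temperature and luciferase measured over 15 sec. Cells were seeded at 1,000/well and pre-cultured 4 h.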
Large screens that a line does not name were inactive. Hits are enriched below; roughly 21% of the tested compounds scored in any of these assays. Unless noted, calls come from the whole dose curve; as a rule, active = well fitted inhibition curve with a large enough effect; inconclusive = small, poorly fitted or top-dose-only effect, or another doubt; inactive = no such curve, though single readings can be large or run the other way.

O=C(COc1ccc([N+](=O)[O-])cc1)NCC1(N2CCOCC2)CCCCC1	none (no result: Pf growth 96h, Pf growth 48h, Shiga inhibitor, Cycloheximide cs, HCV inhibitor)
CCN(C/C=C/C#CC(C)(C)C)Cc1cccc(OCc2cc(-c3ccsc3)cs2)c1	Shiga inhibitor 30 (no result: Pf growth 96h, Pf growth 48h, HCMV inh, HCV inhibitor)
Cc1ccsc1C(=O)NNC(=O)c1cccc(S(=O)(=O)N2CCCC2)c1	HCMV inh active (no result: Shiga inhibitor, Cycloheximide cs)
CC(C)C[C@@H]1COc2cccc(NCCO)c2S(=O)(=O)N1	none (no result: Pf growth 96h, Pf growth 48h, Shiga inhibitor, Cycloheximide cs, HCV inhibitor)
Oc1ccc(Cl)cc1CNc1nccs1	Pf growth 96h inconclusive, Pf growth 48h inconclusive, HCMV inh inconclusive
Cc1cc2ncn(/N=C/c3ccc4c(c3)OCO4)c2cc1C	Pf growth 48h inconclusive, Shiga inhibitor 76, Cycloheximide cs 18
CC[N+](CC)(CCCCS(=O)(=O)[O-])CCNP1(=O)C=C(c2ccccc2)OC(c2ccccc2)=C1	HCMV inh -70.4
O=C(CCc1nnc(-c2ccc(-c3ccccc3)cc2)o1)NCCc1ccccn1	Pf growth 96h inconclusive, Cycloheximide cs 18
C=CC1CN2CCC1CC2[C@@H](OC(=O)c1ccc(OC)cc1)c1ccnc2ccccc12 (stereo not given in full)	Pf growth 48h 2.94µM
CC1CCCCN1C(=O)CSc1nnc(-c2ccc(Cl)s2)o1 (stereo not given)	Shiga inhibitor 88.4, Cycloheximide cs 27.9
CN(C)c1cc(C(F)(F)F)nc(-c2ccccn2)n1	none
CCCCNc1ccc(S(=O)(=O)c2cccc([N+](=O)[O-])c2)cc1[N+](=O)[O-]	none
C(/C=C/c1ccco1)=N/N1CCN(c2ccccc2)CC1	Shiga inhibitor 106, Cycloheximide cs 34
Cc1cccc(NC(=S)NC2CC3CCCC(C2)N3Cc2cccs2)c1C (stereo not given)	Pf growth 96h 5.9µM, Pf growth 48h inconclusive
O=C(CCNS(=O)(=O)c1ccccc1)OCC(=O)c1ccc[nH]1	none (no result: Shiga inhibitor, Cycloheximide cs)
CCOCCc1nn2c(=O)cc(COC(=O)Cc3ccccc3)nc2s1	none (no result: Pf growth 96h, Pf growth 48h, Shiga inhibitor, Cycloheximide cs, HCV inhibitor)
Fc1ccc2c(c1)nnn2C1CCN(Cc2c(Cl)cccc2Cl)CC1	Pf growth 96h 10µM, Pf growth 48h 10µM, HCMV inh inconclusive, HCV inhibitor inconclusive
O=C(C[n+]1ccn(CCCNP2(=O)C=C(c3ccccc3)OC(c3ccccc3)=C2)c1)c1ccccc1	Pf growth 96h inconclusive, Pf growth 48h inconclusive, HCMV inh inconclusive
O=C(NCC1CCCN(C(=O)CN2CCCCC2)C1)c1ccccc1Cl (stereo not given)	Cycloheximide cs 26.4
CC(C)CSC1=NSC2=NC(=O)/C(=C\c3cccs3)C(=N)N12	Shiga inhibitor 102, Cycloheximide cs 68, HCV inhibitor inconclusive
Cc1nc2ccc(N=NC3=C(O)CC(C)(C)CC3=O)cc2s1	Shiga inhibitor 110, Cycloheximide cs 96
c1ccc(-c2nc3ccccc3nc2-c2ccccn2)nc1	none
CC1(C)CC(=O)/C(=C(/O)CCCN2C(=O)c3ccccc3C2=O)C(=NC(C)(C)C)C1	none
O=C1C=C(c2ccccc2)OC2(CCCC2)O1	Pf growth 96h inconclusive
CCOC(=O)CC(=O)c1sc2c(c1N)c(=O)[nH]c(=O)n2-c1ccc(OC)cc1	Pf growth 96h 5.2µM, Pf growth 48h inconclusive
Cn1c(=O)[nH]c(=O)c2c1nc(N1CCCC1)n2CC(O)COc1ccccc1 (stereo not given)	Pf growth 96h inconclusive (no result: Pf growth 48h)
COc1ccccc1NC(=O)CSC1=Nc2ccccc2C2=NC(CCC(=O)NCc3cccs3)C(=O)N12 (stereo not given)	none (no result: Pf growth 96h, Pf growth 48h, Shiga inhibitor, Cycloheximide cs, HCV inhibitor)
Cc1ccc(/C=N/Nc2ccc3ccccc3n2)o1	HCMV inh -79
Cn1c(=O)[nH]c(=O)c2c1nc(N/N=C/c1ccncc1)n2Cc1ccc(Cl)cc1	Pf growth 48h inconclusive, HCV inhibitor inconclusive
CN(Cc1nc2ccccc2[nH]1)Cc1nc(CC2CC2)no1	Cycloheximide cs 16.2
O=C(O)CC1SC(N/N=C/c2ccc(Br)cc2)NC1=O (stereo not given)	Shiga inhibitor 79, Cycloheximide cs 44
